Measurements: PubChem BioAssay (EPA / NIEHS)
Calls of active or inactive are those of the source. The calls were made as follows: active = hit-call score of the fitted dose curve at least 0.9, where 1 is the maximum; inactive = score below 0.9.

Assays:
Settings in all cases: mRNA level, 48 h; actives raise or lower the signal
[1] = read-out: Cytochrome P450 7A1 (Homo sapiens) (UniProt P22680); assay: LTEA_HepaRG_CYP7A1: Life Technologies and Expression Analysis (LTEA) Assay for Cytochrome P450 7A1 (CYP7A1) using HepaRG (AID 2283496)
Outline: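 HepaRG cells plated 48 h, then switched to serum-free induction medium and exposed in duplicate for 48 h to 8-point half-log series from 100 uM in 0.5% DMSO. CYP7A1 mRNA by qRT-PCR (TaqMan), normalized to ACTB/GAPDH/POLR2A; bidirectional fit versus DMSO.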

[2] = read-out: Glutathione S-Transferase (GSTA2), GSTA2 (gene 2939); assay: LTEA_HepaRG_GSTA2: Life Technologies and Expression Analysis (LTEA) Assay for Glutathione S-Transferase (GSTA2) using HepaRG (AID 2283497)
Outline: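 Human HepaRG cells, plated 48 h, then exposed in serum-free induction medium for 48 h to eight half-log concentrations up to 100 uM in 0.5% DMSO, duplicate. GSTA2 mRNA by qRT-PCR, normalized to ACTB/GAPDH/POLR2A; bidirectional fit versus DMSO.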

[3] = read-out: Glutamate-cysteine ligase catalytic (GCLC), GCLC (gene 2729); assay: LTEA_HepaRG_GCLC: Life Technologies and Expression Analysis (LTEA) Assay for Glutamate-cysteine ligase catalytic (GCLC) using HepaRG (AID 2283498)
Outline: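 Differentiated human HepaRG cells, plated 48 h then switched to serum-free induction medium, were exposed in duplicate for 48 h to 8 half-log concentrations topping at 100 uM in 0.5% DMSO. GCLC mRNA was quantified by qRT-PCR against ACTB, GAPDH and POLR2A.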

[4] = read-out: Glutamate-cysteine ligase regulatory (GCLM), GCLM (gene 2730); assay: LTEA_HepaRG_GCLM: Life Technologies and Expression Analysis (LTEA) Assay for Glutamate-cysteine ligase regulatory (GCLM) using HepaRG (AID 2283500)
Outline: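 Differentiated HepaRG cells exposed 48 h in serum-free induction medium to eight half-log concentrations up to 100 uM (0.5% DMSO). GCLM mRNA by TaqMan qRT-PCR, normalized to ACTB, GAPDH and POLR2A; bidirectional fit versus DMSO.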

[5] = read-out: Glutathione S-transferase M3 (GSTM3), GSTM3 (gene 2947); assay: LTEA_HepaRG_GSTM3: Life Technologies and Expression Analysis (LTEA) Assay for Glutathione S-transferase M3 (GSTM3) using HepaRG (AID 2283501)
Outline: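 GSTM3 transcript levels came from Fluidigm TaqMan qRT-PCR normalized to three housekeeping genes, fitted in both directions against DMSO. HepaRG cultures received chemicals for 48 h in serum-free induction medium (0.5% DMSO), 8 half-log concentrations up to 100 uM, duplicate.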

[6] = read-out: Heat shock 70 kDa protein 1 (HSPA1A), gene 3303; assay: LTEA_HepaRG_HSPA1A: Life Technologies and Expression Analysis (LTEA) Assay for Heat shock 70 kDa protein 1 (HSPA1A) using HepaRG (AID 2283502)
Outline: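 Human HepaRG cells in serum-free induction medium were exposed in duplicate for 48 h to 8 half-log concentrations, highest 100 uM, in 0.5% DMSO. HSPA1A mRNA read by TaqMan qRT-PCR, normalized to ACTB, GAPDH, POLR2A, fitted bidirectionally against DMSO.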

[7] = read-out: Hypoxia-inducible factor 1-alpha (Homo sapiens) (UniProt Q16665); assay: LTEA_HepaRG_HIF1A: Life Technologies and Expression Analysis (LTEA) Assay for Hypoxia-inducible factor 1 (HIF1A) Trancription factor using HepaRG (AID 2283503)
Outline: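 Differentiated HepaRG cells in serum-free induction medium exposed 48 h, in duplicate, to 8-point half-log series from 100 uM in 0.5% DMSO. HIF1A mRNA measured by TaqMan qRT-PCR, normalized to ACTB/GAPDH/POLR2A, fitted bidirectionally versus DMSO.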

[8] = read-out: 3-Hydroxy-3-Methylglutaryl-CoA Synthase 2 (HMGCS2), HMGCS2 (gene 3158); assay: LTEA_HepaRG_HMGCS2: Life Technologies and Expression Analysis (LTEA) Assay for 3-Hydroxy-3-Methylglutaryl-CoA Synthase 2 (HMGCS2) using HepaRG (AID 2283504)
Outline: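 Readout is HMGCS2 transcript by qRT-PCR, housekeeping-normalised (ACTB/GAPDH/POLR2A) and fitted bidirectionally against 0.5% DMSO. Differentiated HepaRG cells received chemicals 48 h, duplicate wells, eight half-log concentrations topping at 100 uM.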

[9] = read-out: HGF (gene 3082); assay: LTEA_HepaRG_HGF: Life Technologies and Expression Analysis (LTEA) Assay for Hepatocyte Growth Facto (HGF) using HepaRG (AID 2283505)
Outline: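 HGF transcript was quantified by TaqMan qRT-PCR against three housekeeping genes after 48 h treatment of HepaRG cells. Exposure ran in duplicate over eight half-log steps topping at 100 uM in 0.5% DMSO vehicle.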

[10] = read-out: Insulin Like Growth Factor 1 (IGF1), IGF1 (gene 3479); assay: LTEA_HepaRG_IGF1: Life Technologies and Expression Analysis (LTEA) Assay for Insulin Like Growth Factor 1 (IGF1) using HepaRG (AID 2283506)
Outline: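 Differentiated HepaRG cells in serum-free induction medium, exposed 48 h in duplicate to 8 half-log concentrations up to 100 uM in 0.5% DMSO. IGF1 mRNA by Fluidigm qRT-PCR, normalised to ACTB, GAPDH and POLR2A.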

[11] = read-out: Intercellular Adhesion Molecule 1 (ICAM1), ICAM1 (gene 3383); assay: LTEA_HepaRG_ICAM1: Life Technologies and Expression Analysis (LTEA) Assay for Intercellular Adhesion Molecule 1 (ICAM1) using HepaRG (AID 2283507)
Outline: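 ICAM1 transcript levels measured by qRT-PCR, normalized to three housekeeping genes (ACTB, GAPDH, POLR2A), after 48 h chemical exposure of HepaRG cells. Duplicate eight-point half-log series from 100 uM in 0.5% DMSO; gain or loss fitted against vehicle.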

[12] = read-out: Insulin-like growth factor-binding protein 1 (IGFBP1), IGFBP1 (gene 3484); assay: LTEA_HepaRG_IGFBP1: Life Technologies and Expression Analysis (LTEA) Assay for Insulin-like growth factor-binding protein 1 (IGFBP1) using HepaRG (AID 2283508)
Outline: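 Read-out is qRT-PCR transcript level normalized to three housekeeping genes, fitted in both directions against 0.5% DMSO. Differentiated HepaRG cells received eight half-log concentrations (top 100 uM) in duplicate for 48 h in serum-free induction medium.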

[13] = read-out: Interleukin 6 (IL6), IL6 (gene 3569); assay: LTEA_HepaRG_IL6: Life Technologies and Expression Analysis (LTEA) Assay for Interleukin 6 (IL6) using HepaRG (AID 2283509)
Outline: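 Differentiated human HepaRG cells, plated 48 h then switched to serum-free induction medium, were exposed in duplicate for 48 h to eight half-log concentrations up to 100 uM in 0.5% DMSO. IL6 mRNA measured by qRT-PCR, normalized to ACTB/GAPDH/POLR2A.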

[14] = read-out: Interleukin 6 Receptor (IL6R), IL6R (gene 3570); assay: LTEA_HepaRG_IL6R: Life Technologies and Expression Analysis (LTEA) Assay for Interleukin 6 Receptor (IL6R) using HepaRG (AID 2283510)
Outline: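 Differentiated HepaRG cells, plated 48 h, then exposed in duplicate for 48 h in serum-free induction medium to 8 half-log concentrations (top 100 uM, 0.5% DMSO). IL6R mRNA measured by TaqMan qRT-PCR, normalized to ACTB/GAPDH/POLR2A; bidirectional fit vs DMSO.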

[15] = read-out: Potassium channel subfamily K member 1 (KCNK1), KCNK1 (gene 3775); assay: LTEA_HepaRG_KCNK1: Life Technologies and Expression Analysis (LTEA) Assay for Potassium channel subfamily K member 1 (KCNK1) using HepaRG (AID 2283511)
Outline: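 Differentiated human HepaRG cells in serum-free induction medium were exposed in duplicate for 48 h to 8 half-log concentrations up to 100 uM in 0.5% DMSO. KCNK1 mRNA was measured by TaqMan qRT-PCR, normalized to ACTB, GAPDH and POLR2A, and fitted bidirectionally versus DMSO.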

[16] = read-out: Keratin 19 (KRT19), KRT19 (gene 3880); assay: LTEA_HepaRG_KRT19: Life Technologies and Expression Analysis (LTEA) Assay for Keratin 19 (KRT19) using HepaRG (AID 2283512)
Outline: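 KRT19 transcript measured by TaqMan qRT-PCR, referenced to three housekeeping genes, after HepaRG cells received test chemicals for 48 h. Eight half-log concentrations, top 100 uM, 0.5% DMSO vehicle; increases and decreases both fitted.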

[17] = read-out: JUN Transcription Factor, JUN (gene 3725); assay: LTEA_HepaRG_JUN: Life Technologies and Expression Analysis (LTEA) Assay for JUN Transcription Factor using HepaRG (AID 2283513)
Outline: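 HepaRG cells, 48 h post-plating, exposed 48 h in serum-free induction medium to 8-point half-log series (top 100 uM, 0.5% DMSO), duplicate; mRNA by qRT-PCR (TaqMan, Fluidigm), normalized to ACTB/GAPDH/POLR2A; bidirectional fit vs DMSO.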

[18] = read-out: Lipase C (LIPC), LIPC (gene 3990); assay: LTEA_HepaRG_LIPC: Life Technologies and Expression Analysis (LTEA) Assay for Lipase C (LIPC) using HepaRG (AID 2283514)
Outline: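 Differentiated human HepaRG cells in serum-free induction medium were exposed in duplicate for 48 h to eight concentrations (top 100 uM, half-log steps, 0.5% DMSO). LIPC mRNA was quantified by TaqMan qRT-PCR, normalized to ACTB, GAPDH and POLR2A, with bidirectional fitting versus DMSO.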

[19] = read-out: Lipoprotein lipase (LPL), LPL (gene 4023); assay: LTEA_HepaRG_LPL: Life Technologies and Expression Analysis (LTEA) Assay for Lipoprotein lipase (LPL) using HepaRG (AID 2283515)
Outline: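 Differentiated human HepaRG cells in serum-free induction medium were exposed in duplicate for 48 h to eight half-log concentrations (top 100 uM) in 0.5% DMSO. LPL mRNA was quantified by TaqMan qRT-PCR, normalized to ACTB, GAPDH and POLR2A.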

Measured: AC50

Hypoxia-inducible factor 1-alpha (Homo sapiens), sequence (Q16665 whole entry, looked up): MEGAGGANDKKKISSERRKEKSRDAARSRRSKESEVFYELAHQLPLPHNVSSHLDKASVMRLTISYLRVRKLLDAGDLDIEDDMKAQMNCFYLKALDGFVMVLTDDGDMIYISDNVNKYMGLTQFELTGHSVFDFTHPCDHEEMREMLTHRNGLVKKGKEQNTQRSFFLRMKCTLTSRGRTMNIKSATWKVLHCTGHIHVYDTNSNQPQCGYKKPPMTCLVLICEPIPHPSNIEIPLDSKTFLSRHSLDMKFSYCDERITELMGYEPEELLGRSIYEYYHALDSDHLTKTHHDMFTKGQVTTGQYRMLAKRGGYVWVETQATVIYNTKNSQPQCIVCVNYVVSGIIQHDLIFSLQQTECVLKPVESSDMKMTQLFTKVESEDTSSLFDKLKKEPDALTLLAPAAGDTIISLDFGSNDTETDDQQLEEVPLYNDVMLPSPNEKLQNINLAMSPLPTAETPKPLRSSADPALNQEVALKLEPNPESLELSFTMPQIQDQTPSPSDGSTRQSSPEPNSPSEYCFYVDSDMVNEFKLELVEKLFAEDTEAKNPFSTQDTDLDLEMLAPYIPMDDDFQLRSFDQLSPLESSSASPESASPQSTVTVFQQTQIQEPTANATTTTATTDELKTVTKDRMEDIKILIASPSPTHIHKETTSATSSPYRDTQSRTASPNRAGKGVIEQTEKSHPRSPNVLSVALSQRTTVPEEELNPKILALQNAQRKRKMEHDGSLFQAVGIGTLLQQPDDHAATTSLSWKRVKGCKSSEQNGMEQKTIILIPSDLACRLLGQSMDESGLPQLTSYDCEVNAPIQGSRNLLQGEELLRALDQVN

COC(=O)C=C(C)OP(=O)(OC)OC
active: [1] 14.7 µM
inactive: all other assays above

CCc1nn(C)c(C(=O)NCc2ccc(C(C)(C)C)cc2)c1Cl
inactive: [7] | [14] | [17]
active: [1] 11.9 µM | [2] 11.9 µM | [3] 50 µM | [4] 12.2 µM | [5] 4.76 µM | [6] 9.92 µM | [8] 8.88 µM | [9] 78.6 µM | [10] 0.782 µM | [11] 2.34 µM | [12] 2.34 µM | [13] 1.37 µM | [15] 9.92 µM | [16] 0.616 µM | [18] 0.58 µM | [19] 2.22 µM

N#Cc1nn(-c2c(Cl)cc(C(F)(F)F)cc2Cl)c(N)c1S(=O)C(F)(F)F (stereo unspecified)
inactive: [3] | [11] | [15]
active: [1] 35 µM | [2] 32 µM | [4] 29.1 µM | [5] 80.8 µM | [6] 11.9 µM | [7] 79.5 µM | [8] 38.3 µM | [9] 90.3 µM | [10] 13.4 µM | [12] 47.7 µM | [13] 44.8 µM | [14] 91.4 µM | [16] 12.6 µM | [17] 50.2 µM | [18] 42.6 µM | [19] 31.3 µM

CC(Oc1ccc(Cl)cc1Cl)C(=O)O (stereo unspecified)
inactive: all assays above
